Assay in all cases: DAPPL (digital affinity profiling via proximity ligation, sequencing); 10 mM Tris-HCl pH 7.5, 50 mM NaCl, 1 mM DTT, 4% glycerol, room temperature, 30 min; GST-TFs on glutathione beads, 16-mer random dsDNA library, 0.1% formaldehyde crosslink after washing; high values mean tight binding
In one assay the target is T1, FEV (Homo sapiens, UniProt Q99581 1-238).
T1 sequence: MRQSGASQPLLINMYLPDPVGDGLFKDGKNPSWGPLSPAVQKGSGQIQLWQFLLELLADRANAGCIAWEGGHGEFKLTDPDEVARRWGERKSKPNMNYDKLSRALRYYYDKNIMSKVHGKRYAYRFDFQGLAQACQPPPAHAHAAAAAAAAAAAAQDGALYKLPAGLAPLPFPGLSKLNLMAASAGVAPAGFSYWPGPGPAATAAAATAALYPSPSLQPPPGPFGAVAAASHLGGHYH
The note with it: protein: recombinant; tags: N-terminal GST; dsDNA, one strand shown. A digest of the protocol:
(§1)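 Binding signal is each hexamer's read frequency for a factor divided by its frequency in the tag-only sample. The factors were GST-fused human transcription factors from yeast, captured on glutathione beads, DNA-barcoded and pooled with that sample. Pools were incubated with 200 nmole of a random double-stranded 16-mer DNA library in Tris/NaCl/DTT/glycerol buffer at room temperature for 30 min, then washed, crosslinked with 0.1% formaldehyde, proximity-ligated with BsaI/T4 ligase (1 h, 37 °C), PCR-amplified and sequenced on an Illumina NextSeq500.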

Another assay has as its target ETV5 (Homo sapiens, UniProt P41161 1-510). The note with it: protein: recombinant; tags: N-terminal GST; dsDNA, one strand shown. The essentials: as §1
In the next assay the target is HSF1 (Homo sapiens, UniProt Q00613 1-529). The note with it: protein: recombinant; tags: N-terminal GST; chain copies: 3; dsDNA, one strand shown. The essentials:
as §1

A further assay addresses T2, SPIC (Homo sapiens, UniProt Q8N5J4 1-248).
T2 sequence: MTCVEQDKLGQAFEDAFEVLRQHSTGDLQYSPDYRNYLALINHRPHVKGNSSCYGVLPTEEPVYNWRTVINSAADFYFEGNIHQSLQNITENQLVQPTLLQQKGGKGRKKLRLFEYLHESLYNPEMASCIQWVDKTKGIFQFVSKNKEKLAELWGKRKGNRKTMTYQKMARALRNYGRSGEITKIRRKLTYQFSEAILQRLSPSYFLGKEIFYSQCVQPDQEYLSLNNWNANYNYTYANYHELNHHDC
The note with it: protein: recombinant; tags: N-terminal GST; dsDNA, one strand shown. A digest of the protocol:
as §1

For the next assay, the target named is ELF4 (Homo sapiens, UniProt Q99607 1-663). Particulars: protein: recombinant; tags: N-terminal GST; dsDNA, one strand shown. A digest of the protocol:
as §1

The target in another assay is T3, ELK4 (Homo sapiens, UniProt P28324-2 1-405).
T3 sequence: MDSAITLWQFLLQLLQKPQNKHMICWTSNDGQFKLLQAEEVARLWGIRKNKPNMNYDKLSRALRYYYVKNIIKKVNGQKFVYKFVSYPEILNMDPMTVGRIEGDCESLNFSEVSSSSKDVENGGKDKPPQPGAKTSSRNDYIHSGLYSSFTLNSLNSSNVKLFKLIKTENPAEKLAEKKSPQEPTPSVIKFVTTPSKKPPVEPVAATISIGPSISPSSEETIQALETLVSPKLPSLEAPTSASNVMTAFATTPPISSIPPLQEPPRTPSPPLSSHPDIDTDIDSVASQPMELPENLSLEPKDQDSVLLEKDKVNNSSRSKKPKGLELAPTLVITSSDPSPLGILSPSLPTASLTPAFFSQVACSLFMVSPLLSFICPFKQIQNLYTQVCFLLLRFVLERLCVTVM
The note with it: protein: recombinant; tags: N-terminal GST; dsDNA, one strand shown. A digest of the protocol:
as §1

The target in a further assay is T4, ETV2 (Homo sapiens, UniProt O00321 1-342).
T4 sequence: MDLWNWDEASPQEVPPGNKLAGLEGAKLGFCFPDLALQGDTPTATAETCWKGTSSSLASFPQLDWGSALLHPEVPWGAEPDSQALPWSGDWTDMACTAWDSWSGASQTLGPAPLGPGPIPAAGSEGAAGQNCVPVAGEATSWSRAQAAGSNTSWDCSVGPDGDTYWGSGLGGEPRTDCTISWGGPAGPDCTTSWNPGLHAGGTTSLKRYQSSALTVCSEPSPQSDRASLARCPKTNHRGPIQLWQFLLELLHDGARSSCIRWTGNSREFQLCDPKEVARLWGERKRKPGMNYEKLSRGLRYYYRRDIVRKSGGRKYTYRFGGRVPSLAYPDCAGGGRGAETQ
The note with it: protein: recombinant; tags: N-terminal GST; dsDNA, one strand shown. A digest of the protocol:
as §1

A further assay deals with T5, ELF3 (Homo sapiens, UniProt P78545 1-371).
T5 sequence: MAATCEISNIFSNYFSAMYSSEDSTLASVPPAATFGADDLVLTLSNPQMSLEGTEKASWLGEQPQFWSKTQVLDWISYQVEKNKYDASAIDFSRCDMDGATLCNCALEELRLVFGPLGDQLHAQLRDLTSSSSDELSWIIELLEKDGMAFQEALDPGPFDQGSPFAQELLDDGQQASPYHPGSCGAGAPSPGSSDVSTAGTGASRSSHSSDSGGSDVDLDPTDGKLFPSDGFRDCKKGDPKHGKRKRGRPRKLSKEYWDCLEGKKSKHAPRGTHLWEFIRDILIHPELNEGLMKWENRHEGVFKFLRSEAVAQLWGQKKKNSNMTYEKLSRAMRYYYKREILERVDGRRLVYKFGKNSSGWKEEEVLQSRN
The note with it: protein: recombinant; tags: N-terminal GST; dsDNA, one strand shown. A digest of the protocol:
as §1

The next assay deals with CRX (Homo sapiens, UniProt O43186 1-299). Particulars: protein: recombinant; tags: N-terminal GST; dsDNA, one strand shown. The essentials:
as §1

For a further assay, the target named is ETV1 (Homo sapiens, UniProt P50549 1-477). The note with it: protein: recombinant; tags: N-terminal GST; dsDNA, one strand shown. The essentials:
as §1

Another assay deals with T6, ERF (Homo sapiens, UniProt P50548 1-548).
T6 sequence: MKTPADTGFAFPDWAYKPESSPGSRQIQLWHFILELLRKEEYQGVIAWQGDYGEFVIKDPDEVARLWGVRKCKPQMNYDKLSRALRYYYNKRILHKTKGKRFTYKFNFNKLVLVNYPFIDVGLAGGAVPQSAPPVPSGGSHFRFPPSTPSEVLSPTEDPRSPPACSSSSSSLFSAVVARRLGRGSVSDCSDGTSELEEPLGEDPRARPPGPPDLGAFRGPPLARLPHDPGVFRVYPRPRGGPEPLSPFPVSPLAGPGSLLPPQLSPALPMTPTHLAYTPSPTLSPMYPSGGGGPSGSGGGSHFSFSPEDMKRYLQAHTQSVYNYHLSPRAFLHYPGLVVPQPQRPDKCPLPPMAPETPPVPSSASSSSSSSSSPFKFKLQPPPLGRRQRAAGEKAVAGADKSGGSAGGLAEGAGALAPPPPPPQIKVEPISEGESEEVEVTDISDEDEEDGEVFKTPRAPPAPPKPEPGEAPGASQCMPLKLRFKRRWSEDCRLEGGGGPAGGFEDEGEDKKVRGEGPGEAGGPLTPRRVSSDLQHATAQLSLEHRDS
Particulars: protein: recombinant; tags: N-terminal GST; dsDNA, one strand shown. A digest of the protocol: as §1

Another assay concerns the target T7, ETV3L (Homo sapiens, UniProt Q6ZN32 1-361).
T7 sequence: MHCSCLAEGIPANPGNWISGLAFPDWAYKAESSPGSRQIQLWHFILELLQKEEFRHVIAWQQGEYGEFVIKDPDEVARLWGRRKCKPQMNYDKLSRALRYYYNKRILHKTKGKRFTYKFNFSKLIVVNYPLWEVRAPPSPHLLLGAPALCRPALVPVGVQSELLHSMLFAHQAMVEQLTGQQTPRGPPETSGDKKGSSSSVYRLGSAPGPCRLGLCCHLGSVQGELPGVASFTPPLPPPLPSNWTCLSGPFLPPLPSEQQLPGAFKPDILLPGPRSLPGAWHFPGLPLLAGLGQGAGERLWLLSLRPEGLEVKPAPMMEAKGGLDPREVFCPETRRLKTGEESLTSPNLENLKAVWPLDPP
The note with it: protein: recombinant; tags: N-terminal GST; dsDNA, one strand shown. A digest of the protocol: as §1

The target in the next assay is T8, ETS2 (Homo sapiens, UniProt P15036 1-469).
T8 sequence: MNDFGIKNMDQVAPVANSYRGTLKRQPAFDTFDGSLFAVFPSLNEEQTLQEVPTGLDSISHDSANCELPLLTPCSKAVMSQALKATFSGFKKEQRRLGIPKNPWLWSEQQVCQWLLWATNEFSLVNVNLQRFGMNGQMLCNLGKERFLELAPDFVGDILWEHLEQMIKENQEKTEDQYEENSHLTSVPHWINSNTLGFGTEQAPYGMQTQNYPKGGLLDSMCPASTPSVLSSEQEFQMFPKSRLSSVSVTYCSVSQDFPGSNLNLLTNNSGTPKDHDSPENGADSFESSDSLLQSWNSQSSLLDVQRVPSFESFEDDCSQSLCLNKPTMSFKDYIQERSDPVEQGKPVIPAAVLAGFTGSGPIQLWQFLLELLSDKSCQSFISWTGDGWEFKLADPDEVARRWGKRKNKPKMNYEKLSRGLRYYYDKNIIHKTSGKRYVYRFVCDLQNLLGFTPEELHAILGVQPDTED
The note with it: protein: recombinant; tags: N-terminal GST; dsDNA, one strand shown. The essentials: as §1

In another assay the target is T9, SPDEF (Homo sapiens, UniProt O95238 1-335).
T9 sequence: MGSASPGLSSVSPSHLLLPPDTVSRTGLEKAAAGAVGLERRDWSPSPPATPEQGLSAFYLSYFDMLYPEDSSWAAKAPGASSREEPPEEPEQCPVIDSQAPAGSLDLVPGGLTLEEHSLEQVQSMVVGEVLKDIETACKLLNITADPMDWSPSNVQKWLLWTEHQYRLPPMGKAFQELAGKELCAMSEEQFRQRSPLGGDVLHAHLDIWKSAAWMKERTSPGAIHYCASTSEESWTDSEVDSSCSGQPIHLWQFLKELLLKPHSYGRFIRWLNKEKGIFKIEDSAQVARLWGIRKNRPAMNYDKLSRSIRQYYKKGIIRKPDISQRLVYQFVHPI
Particulars: protein: recombinant; tags: N-terminal GST; dsDNA, one strand shown. A digest of the protocol:
as §1

The target in another assay is T10, ETV7 (Homo sapiens, UniProt Q9Y603 1-341).
T10 sequence: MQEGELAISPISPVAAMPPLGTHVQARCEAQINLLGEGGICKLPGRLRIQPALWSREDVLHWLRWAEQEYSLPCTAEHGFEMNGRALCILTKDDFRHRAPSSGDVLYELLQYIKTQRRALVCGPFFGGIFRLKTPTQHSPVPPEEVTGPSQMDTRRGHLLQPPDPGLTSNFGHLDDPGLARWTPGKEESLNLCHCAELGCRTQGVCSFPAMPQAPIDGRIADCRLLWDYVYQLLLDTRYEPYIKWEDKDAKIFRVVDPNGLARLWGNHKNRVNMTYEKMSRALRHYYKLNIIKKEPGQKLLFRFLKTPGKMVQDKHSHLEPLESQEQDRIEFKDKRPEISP
The note with it: protein: recombinant; tags: N-terminal GST; dsDNA, one strand shown. The essentials: as §1

The next assay addresses T11, ELF5 (Homo sapiens, UniProt Q9UKW6-2 1-255).
T11 sequence: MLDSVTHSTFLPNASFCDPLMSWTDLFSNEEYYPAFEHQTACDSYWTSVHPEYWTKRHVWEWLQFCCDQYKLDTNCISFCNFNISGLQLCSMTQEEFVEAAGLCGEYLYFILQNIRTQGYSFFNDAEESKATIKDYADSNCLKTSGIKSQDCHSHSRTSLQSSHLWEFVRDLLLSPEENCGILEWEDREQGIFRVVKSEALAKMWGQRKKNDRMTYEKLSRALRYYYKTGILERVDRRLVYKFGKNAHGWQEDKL
The note with it: protein: recombinant; tags: N-terminal GST; dsDNA, one strand shown. The essentials:
as §1

Another assay deals with T12, ETV3 (Homo sapiens, UniProt P41162-2 1-143).
T12 sequence: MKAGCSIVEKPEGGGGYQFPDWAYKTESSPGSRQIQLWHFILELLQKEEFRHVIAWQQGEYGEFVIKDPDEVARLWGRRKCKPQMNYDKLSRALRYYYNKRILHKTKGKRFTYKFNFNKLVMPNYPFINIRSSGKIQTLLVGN
Particulars: protein: recombinant; tags: N-terminal GST; dsDNA, one strand shown. A digest of the protocol:
as §1

For the next assay, the target named is ETV6 (Homo sapiens, UniProt P41212 1-452). The note with it: protein: recombinant; tags: N-terminal GST; dsDNA, one strand shown. A digest of the protocol: as §1
Chain of ETV6 (P41212 whole entry): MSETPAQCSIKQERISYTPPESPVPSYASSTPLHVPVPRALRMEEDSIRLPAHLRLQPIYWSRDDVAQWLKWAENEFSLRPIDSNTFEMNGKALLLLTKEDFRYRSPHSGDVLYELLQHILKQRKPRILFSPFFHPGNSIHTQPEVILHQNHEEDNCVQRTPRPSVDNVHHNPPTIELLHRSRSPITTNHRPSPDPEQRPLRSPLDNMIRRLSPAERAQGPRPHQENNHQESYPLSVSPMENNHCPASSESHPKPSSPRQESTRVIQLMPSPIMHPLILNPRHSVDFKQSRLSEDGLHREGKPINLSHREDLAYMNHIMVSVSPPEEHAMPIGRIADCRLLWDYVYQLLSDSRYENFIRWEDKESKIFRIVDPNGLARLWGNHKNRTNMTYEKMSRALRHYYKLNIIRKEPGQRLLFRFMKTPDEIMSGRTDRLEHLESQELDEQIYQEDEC

Chain of CRX (O43186 whole entry): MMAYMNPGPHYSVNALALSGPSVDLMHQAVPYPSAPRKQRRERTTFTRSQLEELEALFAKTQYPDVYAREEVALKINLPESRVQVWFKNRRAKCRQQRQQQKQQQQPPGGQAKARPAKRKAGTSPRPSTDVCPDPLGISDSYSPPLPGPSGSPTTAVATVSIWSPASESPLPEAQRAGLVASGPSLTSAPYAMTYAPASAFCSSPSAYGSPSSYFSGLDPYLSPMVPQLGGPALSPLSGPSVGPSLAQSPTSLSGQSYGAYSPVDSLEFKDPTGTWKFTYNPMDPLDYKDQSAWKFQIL
Chain of ETV5 (P41161 whole entry): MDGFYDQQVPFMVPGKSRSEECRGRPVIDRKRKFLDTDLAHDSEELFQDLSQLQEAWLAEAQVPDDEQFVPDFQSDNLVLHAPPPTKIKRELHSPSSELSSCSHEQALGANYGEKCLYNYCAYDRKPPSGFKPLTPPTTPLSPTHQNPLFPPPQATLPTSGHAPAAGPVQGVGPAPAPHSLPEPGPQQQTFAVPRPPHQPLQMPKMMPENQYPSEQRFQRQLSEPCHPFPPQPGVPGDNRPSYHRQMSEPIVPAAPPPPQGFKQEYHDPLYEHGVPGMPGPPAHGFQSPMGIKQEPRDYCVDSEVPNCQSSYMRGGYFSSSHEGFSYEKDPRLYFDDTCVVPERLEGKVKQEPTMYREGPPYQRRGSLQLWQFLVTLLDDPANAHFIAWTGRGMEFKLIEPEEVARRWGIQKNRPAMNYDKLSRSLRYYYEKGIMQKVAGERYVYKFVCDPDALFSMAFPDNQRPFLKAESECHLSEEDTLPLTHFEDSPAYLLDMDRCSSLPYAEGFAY
Chain of ETV1 (P50549 whole entry): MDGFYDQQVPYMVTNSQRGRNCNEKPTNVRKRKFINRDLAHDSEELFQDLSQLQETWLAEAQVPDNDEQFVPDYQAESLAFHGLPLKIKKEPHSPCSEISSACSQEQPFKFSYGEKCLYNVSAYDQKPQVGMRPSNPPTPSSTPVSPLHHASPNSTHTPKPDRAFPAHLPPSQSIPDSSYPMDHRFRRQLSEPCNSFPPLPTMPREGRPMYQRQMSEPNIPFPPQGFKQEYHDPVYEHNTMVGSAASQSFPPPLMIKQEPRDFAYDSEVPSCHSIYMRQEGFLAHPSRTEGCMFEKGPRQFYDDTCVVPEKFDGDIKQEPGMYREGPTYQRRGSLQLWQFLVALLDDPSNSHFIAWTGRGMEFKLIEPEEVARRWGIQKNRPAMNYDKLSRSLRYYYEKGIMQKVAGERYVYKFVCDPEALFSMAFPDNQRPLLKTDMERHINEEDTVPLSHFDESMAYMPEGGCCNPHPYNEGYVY
Chain of ELF4 (Q99607 whole entry): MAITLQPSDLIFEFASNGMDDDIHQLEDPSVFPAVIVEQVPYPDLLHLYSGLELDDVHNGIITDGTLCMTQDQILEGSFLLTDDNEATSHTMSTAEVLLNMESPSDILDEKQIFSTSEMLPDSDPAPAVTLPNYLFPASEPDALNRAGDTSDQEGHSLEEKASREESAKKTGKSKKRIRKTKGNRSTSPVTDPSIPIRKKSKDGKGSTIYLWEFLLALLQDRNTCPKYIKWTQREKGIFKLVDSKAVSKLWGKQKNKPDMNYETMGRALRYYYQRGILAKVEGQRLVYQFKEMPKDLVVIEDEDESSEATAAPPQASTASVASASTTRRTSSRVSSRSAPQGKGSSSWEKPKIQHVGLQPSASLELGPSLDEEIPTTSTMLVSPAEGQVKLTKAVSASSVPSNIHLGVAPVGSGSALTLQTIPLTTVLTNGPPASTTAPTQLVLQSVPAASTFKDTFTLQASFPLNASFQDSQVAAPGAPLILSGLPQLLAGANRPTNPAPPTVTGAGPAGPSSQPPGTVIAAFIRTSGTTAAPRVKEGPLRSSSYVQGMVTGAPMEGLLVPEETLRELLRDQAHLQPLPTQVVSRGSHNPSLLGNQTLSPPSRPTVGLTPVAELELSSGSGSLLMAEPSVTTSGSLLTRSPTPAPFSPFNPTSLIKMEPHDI
Chain of HSF1 (Q00613 whole entry): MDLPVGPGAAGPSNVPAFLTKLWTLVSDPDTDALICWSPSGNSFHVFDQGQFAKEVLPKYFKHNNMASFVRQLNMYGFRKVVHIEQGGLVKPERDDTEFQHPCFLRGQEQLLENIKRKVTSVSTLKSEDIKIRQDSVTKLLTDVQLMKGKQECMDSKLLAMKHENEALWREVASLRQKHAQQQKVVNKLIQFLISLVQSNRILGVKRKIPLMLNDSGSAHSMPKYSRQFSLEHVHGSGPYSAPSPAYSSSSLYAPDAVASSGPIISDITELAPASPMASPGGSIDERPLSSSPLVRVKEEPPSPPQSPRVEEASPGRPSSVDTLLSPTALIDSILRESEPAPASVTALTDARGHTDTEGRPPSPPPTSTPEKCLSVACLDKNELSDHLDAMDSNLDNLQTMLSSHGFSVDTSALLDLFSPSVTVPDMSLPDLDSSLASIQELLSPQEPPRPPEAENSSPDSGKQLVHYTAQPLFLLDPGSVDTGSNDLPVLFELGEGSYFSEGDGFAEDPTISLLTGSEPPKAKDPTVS

On to AATACC, for which the binding signal with FEV is 1.23 fold enrichment (6-mer frequency, TF over GST control); in the assay with ETV5 it was 1.13 fold enrichment (6-mer frequency, TF over GST control); with HSF1, 1.19 fold enrichment (6-mer frequency, TF over GST control); in the assay with SPIC it was 1.15 fold enrichment (6-mer frequency, TF over GST control); in the assay with ELF4 it was 1.1 fold enrichment (6-mer frequency, TF over GST control); with ELK4 it was 1.11 fold enrichment (6-mer frequency, TF over GST control). For the same sequence, the binding signal with ETV2 was 1.17 fold enrichment (6-mer frequency, TF over GST control); with ELF3, 1.12 fold enrichment (6-mer frequency, TF over GST control); in the assay with CRX it was 1.44 fold enrichment (6-mer frequency, TF over GST control); with ETV1 it was 1.22 fold enrichment (6-mer frequency, TF over GST control); in the assay with ERF, 1.29 fold enrichment (6-mer frequency, TF over GST control); with ETV3L, 1.15 fold enrichment (6-mer frequency, TF over GST control). Also, the binding signal in the assay with ETS2 is 1.21 fold enrichment (6-mer frequency, TF over GST control); with SPDEF, 1.11 fold enrichment (6-mer frequency, TF over GST control); in the assay with ETV7, 1.21 fold enrichment (6-mer frequency, TF over GST control); with ELF5 it was 1.17 fold enrichment (6-mer frequency, TF over GST control); with ETV3, 1.17 fold enrichment (6-mer frequency, TF over GST control); in the assay with ETV6, 1.16 fold enrichment (6-mer frequency, TF over GST control).

These data come from PMC7862700, “An all-to-all approach to the identification of sequence-specific readers for epigenetic DNA modifications on cytosine”.
